High-throughput results from PubChem.
Sampled rows, rich in hits. Any-hit rate of the full collection: about 4.8%.
hcDAF12 agonist = H. contortus DAF-12 activation, primary screen; AID 652067; actives 1.4% (n = 370,000); activation, % at 6.8 µM; HEK293 hcDAF-12 lit1-tk-luc reporter, luminescence; 0% DMSO, 100% Δ7-dafachronic acid;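 active = activation above the mean of all tested compounds plus 3 SD, cut at about 5.5% in these data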;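 also: 100% = response to 3 µM Δ7-dafachronic acid high control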
DAX1 inh-1 = DAX1 (NR0B1) inhibition, primary screen. HEK293T StAR-luciferase reporter, SF-1/DAX-1 repression relief. inhibition, % at 6.8 µM. actives 1.1% (n = 370,000);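 active = inhibition above the mean over all tested compounds plus 3 SD, cut at about 3.6% in these data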;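 also: 0% = DAX-1 cells with DMSO and 100% = cells lacking DAX-1 with DMSO; higher inhibition means more luminescence from relief of DAX-1 repression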
DAX1 inh-2 = NR0B1 (DAX1) inhibition; HEK293 Gal4-DAX1 luciferase reporter, luminescence; P51843; inhibition, % at 6.75 µM; actives 0.99% (n = 340,000);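 active = inhibition above the mean over all tested compounds plus 3 SD, cut at about 4.2% in these data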;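 also: 0% = DAX1-transfected cells with DMSO and 100% = empty-vector control cells with DMSO; inhibition shows as a rise in luminescence from relieved DAX1 repression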
Target sequence (P51843 207-470 limits assumed): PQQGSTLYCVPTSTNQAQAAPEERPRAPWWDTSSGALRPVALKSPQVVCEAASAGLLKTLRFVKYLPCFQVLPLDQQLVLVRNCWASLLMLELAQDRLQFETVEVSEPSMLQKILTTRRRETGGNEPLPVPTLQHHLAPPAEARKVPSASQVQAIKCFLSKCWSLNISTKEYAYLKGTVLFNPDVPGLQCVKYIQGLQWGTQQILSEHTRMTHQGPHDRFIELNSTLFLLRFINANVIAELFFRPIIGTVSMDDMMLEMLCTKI
ssDAF-12 act = activates DAF-12 receptor from parasite S. stercoralis. HEK293 ssDAF-12/GRIP1 lit1-tk-luc reporter, luminescence; % of 3 µM dafachronic acid response. activation, % at 6.8 µM. actives 1% (n = 370,000);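 active = activation above the mean over all tested compounds plus 3 SD, cut at about 0.9% in these data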;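 also: 0% = DMSO-only wells and 100% = 3 µM delta7-dafachronic acid wells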
hgDAF12 agonist = activates the H. glycines DAF-12 receptor ligand-binding domain; HEK293 GAL4-hgDAF12 UAS-luciferase reporter, agonist luminescence; normalized to butyrate control; activation, % at 6.8 µM; actives 1.8% (n = 370,000);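 active = activation above a cutoff set at the mean of all screened compounds plus 3 SD, cut at about 10% in these data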;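 also: 0% = DMSO wells and 100% = sodium butyrate wells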
SMARCA2 act = activators of SMARCA2 function; MG213 cells, MMTV-luciferase reporter, dexamethasone, overnight; activation, % at 9.1 µM; actives 1% (n = 370,000); AID 652017; in the data active = activation above about 7.8%;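 also: 0% = vehicle wells and 100% = reference activator wells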
SMARCA2 conf = confirmation of SMARCA2 (BRM) function activators; activation, % at 9.1 µM; shares compounds with SMARCA2 act; MG213 cells, MMTV-luciferase with dexamethasone, luminescence, overnight; MG213 cells expressing E1A, Rb sequestered; DMSO wells 0%, reference activator 100%; actives 30% (n = 3,500);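 active = activation above its plate's cutoff, the mean activation of tested wells plus 3 SD, cut at about 7.9% in these data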
VP16 Luc act = activates GAL4-VP16 luciferase, flagging SMARCA2 activator hits. shares compounds with SMARCA2 act. HEK293 GAL4-VP16 pG5luc reporter, luciferase luminescence; scaled: DMSO wells 0%, SAHA wells 100%. activation, % at 9.1 µM. actives 41% (n = 3,500). AID 686939;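 active = activation above the solvent-only control well mean plus 3 SD, averaged across control plates, cut at about 5.2% in these data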
Starred values were filed as active, the others as inactive; x = not tested or not shown.

SMILES	hcDAF12 agonist	DAX1 inh-1	DAX1 inh-2	ssDAF-12 act	hgDAF12 agonist	SMARCA2 act	SMARCA2 conf	VP16 Luc act
CCOC(=O)Cc1nn(Cc2ccc(Cl)cc2)c(=O)c2ccccc12	-0.5	-0.2	1.6	-1.5	-0.5	8.8*	-4.0	1.1
Cc1cc(C)c(C#N)c(SCc2cc3c(cc2Cl)OCO3)n1	3.6	-0.1	0.5	-1.4	-0.3	13.1*	-2.4	-0.3
CC(C)(C)Cc1c(-c2ccco2)nc2ccc(Cl)cn12	1.3	0.6	x	0.7	2.4	12.8*	1.2	0.8
NS(=O)(=O)c1ccc(N/N=C/c2cn(-c3ccccc3)nc2-c2cccs2)cc1	0.0	-0.3	-1.7	-2.1	3.8	9.6*	9.2*	4.7
COC(=O)[C@]12C[C@H](CC(=O)NCCc3ccccc3OC)C(=O)N(Cc3cccc4ccccc34)C1=C[C@H](C(C)(C)C)O[C@@H]2C	-1.1	-1.2	x	-0.8	-1.9	-2.7	x	x
N#CCn1cnc2sc(-c3ccccc3)cc2c1=O	0.5	-0.2	-1.0	-0.7	3.7	9.1*	10.8*	1.5
O=c1[nH]c(-c2ccccc2)cn1C1CCN(Cc2ccc(-c3nc4ccc(Br)cc4nc3-c3ccccc3)cc2)CC1	-1.2	-0.4	x	-0.4	-0.4	-4.0	x	x
N#CC1(NC(=O)COC(=O)/C=C/c2ccc3ccccc3n2)CCCCC1	2.8	-1.2	0.0	-0.3	1.6	9.4*	8.3*	-0.1
COc1ccc(C)cc1NC(=O)CSc1nnc(-c2ccc(Br)cc2)o1	-1.2	-0.3	-0.5	-0.3	-0.1	-1.7	x	x
CN1CCN(c2ccc3c(c2)Oc2ccccc2CN(Cc2cn(Cc4cccc(C(F)(F)F)c4)nn2)S3(=O)=O)CC1	-3.1	-1.2	x	-1.4	-2.4	-4.6	x	x
COc1ccc(OC)c2sc(N(CCCN(C)C)C(=O)CCS(=O)(=O)c3ccccc3)nc12	-0.6	1.4	-2.9	-0.6	-2.6	9.9*	-15.4	-0.8
Cc1ccsc1C(=O)Nc1nccs1	0.3	0.4	1.0	0.3	4.5	9.3*	2.7	2.8
COc1cc2sc3cc(NCc4ccc(C)o4)ccc3c(=O)c2cc1OC	1.6	1.1	0.5	-1.2	6.9	8.7*	8.9*	9.3*
CN(Cc1ccco1)C(=O)CCc1nc2sc3c(c2c(=O)[nH]1)CCCC3	-0.2	-1.4	1.7	-1.4	-1.1	8.2*	1.5	0.4
COc1ccc(CNC(=O)c2cc(-c3ccccc3)c(N3CCOCC3)s2)cc1OC	-4.8	-1.4	x	-0.6	-0.1	6.6	x	x
Cc1ccc(N2C(S)=C(C#N)C(=O)NC2c2cccs2)cc1 (configuration not stated)	1.4	0.0	-1.1	-1.4	2.2	8.0*	2.2	0.4
Cc1occc1C(=O)NNC(=O)c1ccccc1C(=O)O	3.5	2.8	x	-0.1	7.0	11.6*	4.7	5.0
CN(C)c1ccc(/C=C/C(=O)c2ccc3c(c2)OCO3)cc1	3.1	-0.4	0.8	0.7	4.8	8.0*	0.7	3.0
Cc1ccc(C(=O)Nc2ccc(O)c(C(=O)O)c2)o1	-1.6	0.0	0.6	-1.2	-0.7	9.3*	4.0	1.2
CCCN1C(=O)C(=O)N(CC(=O)c2cc(C)n(C3CC3)c2C)C1=O	3.4	3.8*	1.5	-0.8	10.0	12.0*	10.7*	8.7*
O=C(C=Cc1ccc(OCc2ccccc2)cc1)c1c(F)cccc1F	1.1	-0.3	x	-0.8	0.7	10.0*	9.9*	1.5
Nc1nc(SCC(=O)N2CCCc3ccccc32)[nH]c(=O)c1-c1ccccc1	4.5	-0.9	1.6	-0.4	1.9	10.6*	-2.8	1.0
CC(C)(C)OC(=O)COc1ccc(/C=N/NC(=O)CN2CCCCC2)cc1	0.3	0.9	0.7	-0.9	12.7*	14.0*	5.2	5.3*
Cc1cc(C(=O)O[C@@H]2CCC[C@@]3(C(=O)N(Cc4ccccc4)c4ccccc43)[C@H]2NC(=O)CCc2ccccc2)no1	-1.5	-0.2	x	-1.6	-1.3	-0.3	x	x
CC(=O)C1=C(C)N(Cc2ccc(F)cc2)C(=S)NC1c1cccc(Br)c1 (configuration not stated)	-2.0	0.6	x	-1.4	0.7	-0.9	x	x
